Compounds with a hit are over-represented: about 6.1% of the library has one in this group of screens.
D1 potentiator: enhances dopamine response at the human D1 receptor. 360,000 compounds, 0.036% hits. HEK293 TREx D1 cells, calcium flux, dopamine EC20 potentiation. potentiation, % at 10 µM. P21728; in the data active = potentiation above about 30%; also: 0% is about no effect
Target sequence (P21728 whole entry, looked up): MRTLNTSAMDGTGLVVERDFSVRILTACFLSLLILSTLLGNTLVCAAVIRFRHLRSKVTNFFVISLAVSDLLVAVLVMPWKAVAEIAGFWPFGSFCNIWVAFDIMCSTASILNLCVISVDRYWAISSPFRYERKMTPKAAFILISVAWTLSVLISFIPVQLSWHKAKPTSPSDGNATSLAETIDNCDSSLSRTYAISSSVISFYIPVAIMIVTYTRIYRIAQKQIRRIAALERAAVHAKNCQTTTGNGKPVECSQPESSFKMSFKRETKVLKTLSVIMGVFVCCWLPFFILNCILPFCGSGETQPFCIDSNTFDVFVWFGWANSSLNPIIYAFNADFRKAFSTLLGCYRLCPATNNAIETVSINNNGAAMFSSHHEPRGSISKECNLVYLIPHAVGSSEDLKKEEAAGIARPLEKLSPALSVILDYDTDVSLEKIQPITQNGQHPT
D1 antag: human D1 dopamine receptor antagonism. HEK293 TREx D1 cells, calcium flux, dopamine EC80; active compounds read low. 360,000 compounds, 3.2% hits. activity change, negative = inhibition, % at 10 µM. P21728; in the data active = activity change below about -30%; also: % is scaled to controls: 0 for no effect and ±100 for the full control effect
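Using tetracycline-induced force-coupled D1 Hek293 cells and a calcium dye, signals were followed for 180 s after compound, then for 180 s after EC80 dopamine, to detect inhibitors.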
D1 ag: human D1 receptor agonism; P21728; HEK293 T-REx D1 cells, calcium flux, agonist mode; activation, % at 2 µM; 360,000 compounds, 1% hits; in the data active = activation above about 30%; also: 0% is about no effect
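Tetracycline-induced HEK293 TREx D1 cells, force-coupled to calcium signalling, were dye-loaded with a no-wash calcium kit. Compound was pin-added after a 10 s baseline. Fluorescence was read kinetically at 1 cycle/s for 180 s, with calcium rises flagged as agonism.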
DRD3 antagonist: D3 dopamine receptor (human) antagonism. P35462. D3R cells, DiscoveRx beta-arrestin luminescence, antagonist mode; active compounds read low. max response, negative = inhibition, %. 360,000 compounds, 2.5% hits. AID 652054; in the data active = max response below about -50%; inconclusive = no clear call, values can overlap the other calls; also: % is scaled to controls: 0 for no effect and ±100 for the full control effect
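Cells expressing the human receptor were seeded at 1500 cells/well, incubated overnight at 37 degrees C in 5% CO2, then exposed to library compounds with dopamine controls for 90 minutes at 37 degrees C before luminescent detection.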
D3 ag: D3 dopamine receptor (human) agonism | P35462 | D3R DiscoveRx beta-arrestin cells, luminescence, 90 min | max activation, % | 410,000 compounds, 0.58% hits; in the data active = max activation above about 30%; also: 0% is about no effect
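Cells at 1500/well, incubated overnight, then treated with pinned compounds (dopamine as control) for 90 min at 37 degrees C. DiscoveRx reagent added for 30 - 60 minutes at room temperature; luminescence read.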
An asterisk follows results filed as active; ? = inconclusive; · = no result shown.

SMILES	D1 potentiator	D1 antag	D1 ag	DRD3 antagonist	D3 ag
COC1=C(OC)C(=O)C(Sc2ccc3ccccc3c2)=CC1=O	·	·	·	-62*	-28
COc1ccc(Cl)cc1C=CC=NNS(=O)(=O)c1ccc(C)cc1	·	·	·	-88*	-24
NC(=O)CSc1nc2c(oc3ccccc32)c(=O)n1-c1ccccc1F	-7	-17	0	·	2
O=C1C2CCCCN2C(=O)N1CCCCN1CCN(c2ccc(F)cc2)CC1 (stereo unspecified)	-25	-19	-1	-92*	-12
O=C(O)c1cccc(N2C(=O)C=CC2=O)c1	·	·	·	-7	8
CCOc1ccc(OCC)c(NS(=O)(=O)c2c(C(=O)N3CCCCCC3)c(C)n(C)c2C)c1	-4	0	-1	·	5
CSc1ccc(C2C(C#N)=C(N)Oc3c2ccc(=O)c2c(C)oc(C)c32)cc1 (stereo unspecified)	-1	-13	28	-51*	-13
Cc1c(C(=O)NCc2ccc(Cl)cc2)sc2nc3n(c(=O)c12)CCC3	-1	-8	2	·	-8
COc1ccccc1N1CCN(c2nc(-c3ccc(C)cc3)nc3ccccc23)CC1	1	6	-3	·	-15
Cc1cc(C)c(OCCNCc2ccccc2)c(C)c1	-2	6	2	-15	-13
CCOC(=O)c1sc2nc(CC(=O)OC)nc(N(C)CCc3ccccn3)c2c1C	-8	-30*	0	1	4
CCOc1cc(N2CCOCC2)c(OCC)cc1NC(=O)CCC1CCCC1	-6	-31*	2	0	1
Cc1c(C(=O)NCc2ccccc2CN2CCCC2)oc2ccccc12	-17	-43*	0	-12	-22
O=C(c1ccc(CN2CCc3ccccc3C2)cc1)N1CCN(c2ccc(F)cc2)CC1	·	·	·	-65*	-9
Clc1cccc(CSc2nnc(C3CCNCC3)o2)c1	0	4	14	·	-30
CCOC(=O)C1(Cc2ccc(OC)cc2)CCN(C(=O)c2cc(C)on2)CC1	3	-33*	4	-20	-2
CCOC(=O)c1ccc(Nc2c(-c3ccc(N(C)C)cc3)nc3nc[nH]n23)cc1	-1	-8	11	·	2
CCn1c(=O)n(CC(=O)Nc2cc(OC)c(OC)c(OC)c2)c(=O)c2ccccc21	-5	-45*	0	-21	-17
Cc1cc2c(s1)c1cnn(Cc3c(F)ccc(Cl)c3F)c(=O)c1n2C	-1	6	8	·	·
COc1ccc(CNC(=S)Nc2ccc(Br)cc2)cc1	-7	-5	37*	4	4
COc1cc(/C=C(\C#N)C(=O)NCC2CCCO2)ccc1OC(=O)c1ccco1 (stereo unspecified)	-8	6	2	-53*	-10
CCc1ccc(NC(=O)CSc2nc3c([nH]c4ccccc43)c(=O)n2C)cc1	-4	10	0	·	-2
COc1cccc(CNc2ccc(F)c([N+](=O)[O-])c2)c1O	-8	-31*	8	-23	-5
CC(C)c1nn2c(=O)cc(COC(=O)c3cccs3)nc2s1	-3	25	2	·	4
Cc1cc(=O)oc2cc(OCCc3ccccc3)ccc12	-15	10	4	-8	-2
SMILES	D1 potentiator	D1 antag	D1 ag	DRD3 antagonist	D3 ag
CN(C)S(=O)(=O)c1cccc(NC(=S)Nc2cccc3cnccc23)c1	0	-10	4	-59*	-15
Cc1ccc(/C=c2/sc3n(c2=O)CCCN=3)o1	-2	-8	3	2	-3
CN1CCN(C(=O)CCCOc2ccc(Cl)cc2Cl)CC1	-10	-9	5	-53*	-3
O=C(NCc1ccccc1Cl)c1ccc(CSCc2cccc(F)c2)o1	-6	-11	18	·	-8
COc1cccc(CN2C(=O)c3ccccc3Sc3ccc(C(=O)OCc4ccco4)cc32)c1	-3	-5	10	·	-1
Nc1c(-c2nc(-c3cccs3)no2)nnn1-c1ccccc1Cl	-1	1	2	·	4
CC(=O)c1cccc(OCCN2C(=O)NC(C)(C)C2=O)c1	1	-30*	0	14	7
Cc1[nH]n(-c2ccccc2)c(=O)c1N=Nc1ccc(C(=O)O)cc1	-2	5	2	-10	-4
Cc1ccc(C(=O)/C=C/Nc2ccccc2C(N)=O)cc1	1	3	2	-80*	-1

Compound activity from PubChem BioAssay.
